Measured values reported in PubChem BioAssay (NCATS).
Several values for one entry are separate records, joined by “and”; a condition that tells them apart may be missing. Identical values can stand only once. Records with an inconclusive call do not appear. A number with no mark means an inactive call. Activity calls are given as the source filed them. The call rests on the fitted dose curve; in most records, active means well fitted curve in the direction sought with a large enough effect; inconclusive means small, poorly fitted or top-dose-only effect, or another doubt; inactive means no such curve, though single readings can be large; an effect the other way counts as inactive or inconclusive.

Columns and labels:
[1] = Viability qHTS for spleen associated tyrosine kinase inhibitor (SYKi) naive MV4-11 cells (AID 1963823); further: nearly all actives have a fitted effect of over 40% in size
How it was run: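 Seeding of 500 SYKi-naive MV4-11 cells per well onto pre-dispensed compounds preceded a 72 hr incubation at 37 C. Luminescent CellTiter-Glo signal, read after 10 min at room temperature, reflected viable cells.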

[2] = Viability qHTS for spleen associated tyrosine kinase inhibitor (SYKi) drug resistant MV4-11 cells (AID 1963824); further: nearly all actives have a fitted effect of over 35% in size
How it was run: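 CellTiter-Glo luminescence, read 10 min after reagent addition, reports viability after a 72 hr compound exposure. Cells are an MV4-11 line made resistant to SYK inhibition, seeded at 500 per well onto compound-containing plates.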

[3] = Quantitative highthroughput screen to assess conditional lethalithy of NOMO1 cells grown in Human Plasma-Like Medium with dialyzed fetal bovine serum (HPLM+ds) (AID 1963878); further: nearly all actives have a fitted effect of over 35% in size;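 on Viability: 100% = DMSO wells and 0% = empty wells on each plate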
How it was run: (§1)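 Each medium arm—HPLM with 10% dialyzed FBS, or RPMI1640 with 5 mM glucose and 10% untreated or dialyzed FBS—was screened against an 11-point, 3-fold compound titration for 48 h at 37 °C, with CellTiter-Glo luminescence as endpoint.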

[4] = Quantitative highthroughput screen to assess conditional lethalithy of SEM cells grown in Human Plasma-Like Medium with dialyzed fetal bovine serum (HPLM+ds) (AID 1963882); further: nearly all actives have a fitted effect of over 35% in size; on Viability: series mostly up to about 46 µM
How it was run: as §1

[5] = Quantitative highthroughput screen to assess conditional lethalithy of SEM cells grown in RPMI1640 with unreated serum (RPMI+s) (AID 1963883); further: nearly all actives have a fitted effect of over 35% in size;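 on Viability: 100% = DMSO wells and 0% = empty wells without cells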
How it was run: as §1

[6] = Cellular viability qHTS for adrenocortical cancer (ACC) cell line SW-13 (AID 1963989); conditions: SW-13 ACC cells viability, CellTiter-Glo, 48 h; activity (max response): active compounds read low; further: nearly all actives have a fitted effect of over 65% in size;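 on activity (max response): cells grown in serum-free medium with ITS supplement; on the % scale 0 is the no-effect control and ±100 the full control effect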
How it was run: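 Compound titrations (up to 46 uM final, in DMSO) were applied to SW-13 cells for 48 h at 37C/5% CO2. Reading used CellTiter-Glo after 20 min at room temperature; fitted curves yielded IC50 and efficacy.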

[7] = Quantitative highthroughput screen to assess conditional lethalithy of SEM cells grown in RPMI1640 with dialyzed fetal bovine serum (RPMI+ds) (AID 1963884); further: nearly all actives have a fitted effect of over 35% in size;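 on Viability: series mostly up to about 46 µM; 100% = DMSO control wells and 0% = empty wells without cells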
How it was run: as §1

[8] = Cellular viability qHTS for adrenocortical cancer (ACC) cell line NCI-H295R (AID 1963990); further: nearly all actives have a fitted effect of over 60% in size
How it was run: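 Readout: CellTiter-Glo luminescence, 20 min RT. Exposure: 48 h, 37C/5% CO2. Cells: NCI-H295R, ITS-DMEM serum-free. Range: up to 46 uM. Analysis: 4PL fit, IC50 plus efficacy.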

[9] = Quantitative highthroughput screen to assess conditional lethalithy of P12 Ichikawa cells grown in Human Plasma-Like Medium with dialyzed fetal bovine serum (HPLM+ds) (AID 1963879); conditions: Potency: viability; further: nearly all actives have a fitted effect of over 35% in size; on Viability: series mostly up to about 46 µM
How it was run: as §1

[10] = Quantitative highthroughput screen to assess conditional lethalithy of P12 Ichikawa cells grown in RPMI1640 with dialyzed fetal bovine serum (RPMI+ds) (AID 1963880); conditions: Potency: P12-Ichikawa viability; further: nearly all actives have a fitted effect of over 35% in size;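 on Viability: 100% = DMSO wells and 0% = empty wells on each plate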
How it was run: as §1

[11] = Quantitative highthroughput screen to assess conditional lethalithy of P12 Ichikawa cells grown in RPMI1640 with untreated serum (RPMI+s) (AID 1963881); conditions: Potency: viability; further: nearly all actives have a fitted effect of over 35% in size;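 on Viability: series mostly up to about 46 µM; 100% = DMSO wells and 0% = empty wells without cells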
How it was run: as §1
Potency means the concentration at half of the fitted maximal effect.

Structure (SMILES)	Potency [1]	Potency [2]	Potency [3]	Potency [4]	Potency [5]	Potency [6]	Potency [7]	activity (max response) [6]	Potency [8]	Potency [9]	Potency [10]	Potency [11]
O=C(Nc1ncc(SCCN2CCCC2)s1)[C@]1(c2ccc(S(=O)(=O)C3CC3)cc2)C[C@@H]1C1CCCCC1	2.59 µM (active)	2.59 µM (active)	18.7 µM (active)	–	–	–	–	–	–	–	–	–
N#CCNC(=O)c1ccc(-c2ccnc(Nc3ccc(N4CCOCC4)cc3)n2)cc1	0.411 µM (active)	580 nM (active) and 934 nM (active)	23.5 µM (active)	11.8 µM (active)	10.5 µM (active)	25.1 µM (active)	–	–	–	–	–	–
CNC(=O)c1c(F)cccc1Nc1nc(Nc2cc3c(cc2OC)CCN3C(=O)CN(C)C)nc2[nH]ccc12	2.59 µM (active) and 4.68 µM (active)	2.91 µM (active) and 4.68 µM (active)	16.6 µM (active)	0.59 µM (active)	0.469 µM (active)	–	0.296 µM (active)	–	–	–	–	–
O=c1c(O)c(-c2ccc(O)c(O)c2)oc2cc(O)ccc12	13.2 µM (active)	5.8 µM (active) and 9.34 µM (active)	inactive	–	–	–	23.5 µM (active)	0.454%	inactive	–	–	–
O[C@@H](CNC[C@H](O)[C@H]1CCc2cc(F)ccc2O1)[C@@H]1CCc2cc(F)ccc2O1	10.6 µM (active)	21.1 µM (active)	20.9 µM (active)	–	–	–	–	–	18.4 µM (active)	inactive	–	–
COc1cccc2c(NCc3ccccc3)nc(-n3c(N)nc4ccccc43)nc12	2.35 µM (active)	2.91 µM (active)	–	9.35 µM (active)	5.9 µM (active)	3.16 µM (active)	14.8 µM (active)	–	5.62 µM (active)	16.6 µM (active)	18.7 µM (active)	16.6 µM (active)
CCCCCCCCCCCCc1ccc(S(=O)(=O)Nc2nncs2)cc1	16.4 µM (active)	inactive	7.43 µM (active)	inactive	3.32 µM (active)	–	6.62 µM (active)	-13.1%	inactive	–	–	inactive
O=C(CN1C(=O)C2(CCCC2)NC[C@H]1c1cc(F)cc(F)c1)Nc1ccc2c(c1)C[C@@]1(C2)C(=O)Nc2ncccc21	inactive	18.6 µM (active)	20.9 µM (active)	inactive	–	–	inactive	-4.31%	inactive	inactive	inactive	inactive
CN1CCCN(C(=O)c2cccc(-c3ccc(C=C4C(=O)Nc5ccc(Cl)cc54)o3)c2)CC1	0.517 µM (active)	0.461 µM (active)	–	5.9 µM (active)	1.32 µM (active)	–	1.87 µM (active)	–	–	2.96 µM (active)	14.8 µM (active)	5.9 µM (active)
Nc1nc(Cl)nc2c1ncn2[C@@H]1O[C@H](CO)[C@@H](O)[C@H]1F	0.082 µM (active)	0.164 µM (active)	–	inactive	inactive	–	inactive	–	–	inactive	inactive	inactive
CNCCCC12CCC(c3ccccc31)c1ccccc12	18.8 µM (active) and 14.6 µM (active)	18.4 µM (active)	18.7 µM (active)	–	inactive	–	–	–	23.1 µM (active) and 25.1 µM (active)	–	18.7 µM (active)	18.7 µM (active)
C[C@H](Cc1ccc(O)c(O)c1)[C@@H](C)Cc1ccc(O)c(O)c1	1.46 µM (active)	1.86 µM (active) and 1.03 µM (active)	–	–	–	–	–	–	–	20.9 µM (active)	16.6 µM (active)	18.7 µM (active)
S=C(NCc1ccc2c(c1)OCO2)N1CCN(c2ncnc3c2oc2ccccc23)CC1	3.32 µM (active)	1.86 µM (active)	38.2 µM (active)	–	42.9 µM (active)	–	27 µM (active)	–	–	–	–	–
CNC(=O)c1c(-c2ccc(F)cc2)oc2cc(N(CCO)S(C)(=O)=O)c(C3CC3)cc12	inactive	inactive	8.33 µM (active)	1.32 µM (active)	–	–	0.264 µM (active)	-0.986%	inactive	–	–	6.62 µM (active)
NCCS(=O)(=O)O	inactive	inactive	–	inactive	inactive	–	inactive	6.15% and -3.63%	inactive	inactive	inactive	inactive
Nc1nccc(Oc2ccc(NC(=O)c3c[nH]cc(-c4ccc(F)cc4)c3=O)cc2F)c1Cl	0.0295 µM (active)	0.0291 µM (active)	20.9 µM (active)	–	–	8.91 µM (active)	–	–	10 µM (active)	–	26.4 µM (active)	–
